Measurements published in PubChem BioAssay (NCATS).
Inconclusive results are not listed. A call without a number means that no potency is given here. Calls of active or inactive are those of the source. Calls come from the whole dose curve; as a rule, active = well fitted inhibition curve with a large enough effect; inconclusive = small, poorly fitted or top-dose-only effect; inactive = flat fitted curve, though single readings scatter.

Key:
Experiment in all cases: qHTS profiling for inhibitors of Plasmodium falciparum proliferation (AID 504749); note: nearly all actives have a fitted effect of over 60% in size
Conditions in all cases: P. falciparum in erythrocytes, SYBR Green DNA, 72 h; series mostly up to 28.7 µM
[1] = system: 3D7
In short: (§1)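 In a 72 h erythrocytic culture (37 C, humidified, 5% CO2) at 2.5% hematocrit and 0.3% starting parasitemia, compounds were tested; SYBR Green I in detergent lysis buffer stained parasite DNA overnight.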

[2] = system: CP185
In short: as §1

[3] = system: CP203
In short: as §1

[4] = system: CP211
In short: as §1

[5] = system: CP217
In short: as §1

[6] = system: CP250
In short: as §1

[7] = system: CP252
In short: as §1

[8] = system: CP256
In short: as §1

[9] = system: CP262
In short: as §1

[10] = system: CP265
In short: as §1

[11] = system: CP291
In short: as §1

[12] = system: CP305
In short: as §1

[13] = system: CP315
In short: as §1

[14] = system: CP335
In short: as §1

[15] = system: DIV30
In short: as §1

[16] = system: Dd2
In short: as §1

[17] = system: HB3
In short: as §1

[18] = system: N140
In short: as §1

[19] = system: PC15
In short: as §1

[20] = system: TAB113
In short: as §1
Potency is the fitted concentration of half-maximal effect.

| SMILES | Potency [1] | Potency [2] | Potency [3] | Potency [4] | Potency [5] | Potency [6] | Potency [7] | Potency [8] | Potency [9] | Potency [10] | Potency [11] | Potency [12] | Potency [13] | Potency [14] | Potency [15] | Potency [16] | Potency [17] | Potency [18] | Potency [19] | Potency [20] |
| --- | --- | --- | --- | --- | --- | --- | --- | --- | --- | --- | --- | --- | --- | --- | --- | --- | --- | --- | --- | --- |
| CC1(C)S[C@@H]2[C@H](N)C(=O)N2C1C(=O)O (stereo not given in full) | inactive | inactive | inactive | inactive | inactive | inactive | inactive | inactive | inactive | inactive | inactive | inactive | inactive | inactive | inactive | inactive | inactive | inactive | inactive | inactive |
| C[C@H](N)Cc1ccccc1 | inactive | inactive | inactive | inactive | inactive | inactive | inactive | inactive | inactive | inactive | inactive | inactive | inactive | inactive | inactive | inactive | inactive | inactive | inactive | inactive |
| CCCCCC(O)C1C(=O)OC(C)C(O)\C=C/C=C\C=C/C=C\C=C(\C)C(O)C(O)C(O)CC(O)CC(O)CC(O)CC(O)CC1O (stereo not given) | inactive | inactive | inactive | inactive | inactive | inactive | inactive | inactive | inactive | inactive | inactive | inactive | inactive | inactive | inactive | inactive | inactive | inactive | inactive | inactive |
| O=[N+]([O-])OC1CO[C@H]2C(O[N+](=O)[O-])COC12 (stereo not given in full) | inactive | inactive | inactive | inactive | inactive | inactive | inactive | inactive | inactive | inactive | inactive | inactive | inactive | inactive | inactive | inactive | inactive | inactive | inactive | inactive |
| CCOC(=O)/C=C(C)/C=C/CC(C)CCCC(C)C (stereo not given) | inactive | inactive | inactive | inactive | inactive | inactive | inactive | inactive | inactive | inactive | inactive | inactive | inactive | inactive | inactive | inactive | inactive | inactive | inactive | inactive |
| CN1C2CCC1C(C(=O)O)C(OC(=O)c1ccccc1)C2 (stereo not given) | inactive | inactive | inactive | inactive | inactive | inactive | inactive | inactive | inactive | inactive | inactive | inactive | inactive | inactive | inactive | inactive | inactive | inactive | inactive | inactive |
| CCCCCCC(=O)O[C@H]1CC[C@H]2[C@@H]3CCC4CC(=O)C=C(C)[C@]4(C)[C@H]3CC[C@]12C (stereo not given in full) | 11200 nM (active) | inactive | inactive | inactive | inactive | inactive | inactive | inactive | inactive | inactive | inactive | inactive | inactive | 8490 nM (active) | inactive |  | 11200 nM (active) | inactive |  | inactive |
| COc1ccc2c3c1O[C@H]1[C@@H](O)C=C[C@H]4C(C2)NCCC341 (stereo not given in full) | inactive | inactive | inactive | inactive | inactive | inactive | inactive | inactive | inactive | inactive | inactive | inactive | inactive | inactive | inactive | inactive | inactive | inactive | inactive | inactive |
| C[C@@H]1CC[C@H]2[C@@H](C)C(=O)O[C@@H]3OC4(C)CC[C@@H]1C32OO4 (stereo not given in full) | 7.9 nM (active) | 8.9 nM (active) | 13.5 nM (active) | 16.9 nM (active) | 10 nM (active) | 14.1 nM (active) | 10 nM (active) | 10 nM (active) | 13.5 nM (active) | 7.9 nM (active) | 10.7 nM (active) | 13.5 nM (active) | 23.9 nM (active) | 6.7 nM (active) | 8.5 nM (active) | 6.3 nM (active) | 8.9 nM (active) | 5.6 nM (active) | 10 nM (active) | 5.6 nM (active) |
| C#CCN1CC(=O)N(COC(=O)[C@@H]2[C@@H](C=C(C)C)C2(C)C)C1=O | inactive | inactive | inactive | inactive | inactive | inactive | inactive | inactive | inactive | inactive | inactive | inactive | inactive | inactive | inactive | inactive | inactive | inactive | inactive | inactive |
| OCC(O)[C@H]1O[C@@H]2O[C@H](C(Cl)(Cl)Cl)O[C@@H]2[C@H]1O (stereo not given in full) | inactive | inactive | inactive | inactive | inactive | inactive | inactive | inactive | inactive | inactive | inactive | inactive | inactive | inactive | inactive | inactive | inactive | inactive | inactive | inactive |
| CC1OC(O[C@H]2C[C@@H](O)[C@]3(CO)[C@@H]4C(CC[C@]3(O)C2)[C@@]2(O)CC[C@H](C3=CC(=O)OC3)[C@@]2(C)C[C@H]4O)C(O)C(O)C1O (stereo not given in full) | inactive | inactive | inactive | inactive | inactive | inactive | inactive | inactive | inactive | inactive | inactive | inactive | inactive | inactive | inactive | inactive | inactive | inactive |  | inactive |
| CCCN1CCCC2Cc3nc(N)ncc3CC21 (stereo not given) | inactive | inactive | inactive | inactive | inactive | inactive | inactive | inactive | inactive | inactive | inactive | inactive | inactive | inactive | inactive | inactive | inactive | inactive | inactive | inactive |
| COC(C(=O)C(O)C(C)O)C1Cc2cc3cc(OC4CC(OC5CC(O)C(OC)C(C)O5)C(OC(C)=O)C(C)O4)c(C)c(O)c3c(O)c2C(=O)C1OC1CC(OC2CC(OC3CC(C)(O)C(OC(C)=O)C(C)O3)C(O)C(C)O2)C(O)C(C)O1 (stereo not given) | 631 nM (active) | 1260 nM (active) | 4780 nM (active) |  | 1780 nM (active) | 2000 nM (active) | 2000 nM (active) | 2510 nM (active) | 3380 nM (active) | 2240 nM (active) | 2130 nM (active) | 2390 nM (active) |  | 338 nM (active) |  | 178 nM (active) | 355 nM (active) | 1000 nM (active) | 2240 nM (active) | 708 nM (active) |
| Nc1nc(O)c(-c2ccccc2)o1 | inactive | inactive | inactive | inactive | inactive | inactive | inactive | inactive | inactive | inactive | inactive | inactive | inactive | inactive | inactive | inactive | inactive | inactive | inactive |  |
| C=C1Nc2ccccc2C(=O)N1c1ccccc1C | inactive | inactive | inactive | inactive | inactive | inactive | inactive | inactive | inactive | inactive | inactive | inactive | inactive | inactive | inactive | inactive | inactive | inactive | inactive | inactive |
| OC[C@@H](O)[C@H]1O[C@@H]2OC(C(Cl)(Cl)Cl)O[C@H]2[C@H]1O (stereo not given in full) | inactive | inactive | inactive | inactive | inactive | inactive | inactive | inactive | inactive | inactive | inactive | inactive | inactive | inactive | inactive | inactive | inactive | inactive | inactive | inactive |
| [S]=[Sb][S][Sb]=[S] | inactive | inactive | inactive | inactive | inactive | inactive | inactive | inactive | inactive | inactive | inactive | inactive | inactive | inactive | inactive | inactive | inactive | inactive | inactive | inactive |
| CCCCCc1cc(O)c2c(c1)OC(C)(C)C1CC=C(C)CC21 (stereo not given) | 2820 nM (active) | 6310 nM (active) | 2130 nM (active) | 5360 nM (active) | 2240 nM (active) | 7080 nM (active) | 3160 nM (active) | 11200 nM (active) | 4260 nM (active) | 3550 nM (active) | 6750 nM (active) | 12000 nM (active) | 4260 nM (active) | 3380 nM (active) | 2390 nM (active) | 2510 nM (active) | 5010 nM (active) | 1120 nM (active) | 5010 nM (active) | 2000 nM (active) |
| Cc1ccc2c(c1)[C@@H]1CN(C)CC[C@H]1N2 | inactive | inactive | inactive | inactive | inactive | inactive | inactive | inactive | inactive | inactive | inactive | inactive | inactive | inactive |  | inactive | inactive | inactive | inactive | inactive |
| C[C@]12C=CC(=O)C=C1CC[C@@H]1C2CC[C@]2(C)OC(=O)CCC12 (stereo not given in full) | inactive | inactive | inactive | inactive | inactive | inactive | inactive | inactive | inactive | inactive | inactive | inactive | inactive | inactive | inactive | inactive | inactive | inactive | inactive | inactive |
| C=CC[N+]1(C)CCC23c4c5ccc(O)c4O[C@H]2C(=O)CC[C@@]3(O)C1C5 (stereo not given in full) | inactive | inactive | inactive | inactive | inactive | inactive | inactive | inactive | inactive | inactive | inactive | inactive | inactive | inactive | inactive | inactive | inactive | inactive | inactive | inactive |
| Cc1cc(C)cc(C(=O)OC2CC3CCC(C2)N3C)c1 (stereo not given) | inactive | inactive | inactive | inactive | inactive | inactive | inactive | inactive | inactive | inactive | inactive | inactive | inactive | inactive | inactive |  | inactive | inactive |  | inactive |
